# HT1080NT lethal = kills 2HG-producing HT-1080-NT fibrosarcoma cells | HT-1080-NT fibrosarcoma viability, CellTiter-Glo ATP luminescence, 48 h | Potency, µM (titrated, usually from 46.1 µM), most hits filed as cytotoxic | hit rate 1.6% among 360,000 | AID 686970;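 note: NT is the 2HG producing partner of a matched IDH1 knockdown line; nearly all actives have a fitted effect of over 55% in size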
#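 A 48-hour cytotoxicity screen used HT-1080-NT cells plated 2 hours before compound delivery. ATP-based CellTiter-Glo luminescence measured viability, normalized to DMSO and no-cell controls.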
# IL-1B inflam inh = inflammasome signaling inhibition, IL-1 beta readout | THP-1 LPS/ATP IL-1B secretion, AlphaLISA, 16 h; active compounds read low | activity change, % at 57.5 µM | hit rate 4.7% among 360,000 | AID 743279; in the data active = activity change below about -50%; inconclusive = mostly about -30% to -49%
#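 THP-1 cells pretreated 1 hr with compounds (up to 57.5 uM final), then stimulated with LPS (250 ng/mL final) plus ATP (1.25 mM final); secreted IL-1B measured by AlphaLISA after 16 hr, decreased signal indicating inhibition.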
# TDP1 cell noCPT = qHTS for Inhibitors of human tyrosyl-DNA phosphodiesterase 1 (TDP1): qHTS in cells in absence of CPT | DT40 Tdp1-/- hTDP1 cells, no CPT, ATP luminescence, 48 h | Potency, µM (series often up to 46.2 µM), actives largely listed as inhibitors | hit rate 15% among 420,000 | AID 686978, 2013; note: nearly all actives have a fitted effect of over 55% in size
#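 Growth kinetics read by CellTiter-Glo luminescence after ≥48 hr at 37 °C. Cells: DT40 Tdp1-/- stably carrying human TDP1, 400 per well, compound exposure in the absence of CPT (DMSO vehicle).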
# HT1080 IDH1KD tx = HT-1080 IDH1 knockdown cell toxicity (counter line); HT-1080 IDH1 knockdown viability, ATP luminescence, 48 h; Potency, µM (top dose mostly 46.1 µM), hits mostly cytotoxic; hit rate 2% among 360,000; AID 686971
#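 Viability of IDH1-knockdown HT-1080 fibrosarcoma cells was assessed by CellTiter-Glo after 48 h at 37 °C with titrated compound; concentration-effect curves were classified by fit quality and response size.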
# DT40 TDP1 CPT = growth inhibition of DT40 Tdp1-/-;hTDP1 cells with camptothecin (screen for TDP1 inhibitors); Potency, µM (highest dose often 46.2 µM), most hits filed as inhibitors; hit rate 12% among 420,000; chicken DT40 Tdp1-/-;hTDP1 cells + 20 nM CPT, ATP luminescence, 48 h; note: nearly all actives have a fitted effect of over 55% in size
#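 Chicken DT40 Tdp1-/- cells stably complemented with human TDP1 were seeded at 400 cells/well in medium containing 20 nM camptothecin, exposed to pin-transferred compounds, and grown at 37 °C for at least 48 hr. Viability was read as ATP luminescence.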
# Hits are given with their value; i = inactive; ? = inconclusive; nt = no result given; [ ] = remark or other dose. Only some compounds are listed: those with a hit (about 19% of all), similar ones and a draw of the others. Unless noted, calls come from the whole dose curve; as a rule, active = well fitted curve in the direction sought with a large enough effect; inconclusive = small, poorly fitted or top-dose-only effect, or another doubt; inactive = no such curve, though single readings can be large; an effect the other way counts as inactive or inconclusive.
SMILES,HT1080NT lethal,IL-1B inflam inh,TDP1 cell noCPT,HT1080 IDH1KD tx,DT40 TDP1 CPT
Cc1cc(C)c(S(=O)(=O)N2CCN(c3ccccc3)CC2)c(C)c1,i,i,?,i,?
COc1ccc(C)cc1-n1c(SCC(=O)NC2CC2)nc2ccccc2c1=O,i,?,?,i,18.4µM
Nc1ccc(NC(=O)NC2CCCCC2)cc1[N+](=O)[O-],i,i,i,i,i
Cc1ncc(C[n+]2csc(CCOC(=O)CC3C4CC5CC(C4)CC3C5)c2C)c(N)n1 (stereo not given),i,i,i,i,i
CC(=O)c1ccc(NC(=O)C2CCN(S(=O)(=O)c3cccc4cccnc34)CC2)cc1,i,i,i,i,i
CCN(CC)CCCNC(=O)C1CCN(C(=O)c2oc3cc4sc(N(C)C)nc4cc3c2C)CC1,i,i,i,i,i
c1cc2c3c(c1)CCCN3CCC2,nt,nt,i,nt,i
O=C(NCCCN1CCN(c2ccccc2F)CC1)c1cc2c(Cl)nc3ccccc3c2s1,nt,nt,15µM,nt,16µM
CCCCCCCOc1ccc(CC(=O)NO)cc1,nt,nt,10µM,nt,10µM
C=C(C)C(COc1c2occc2cc2ccc(=O)oc12)OC(C)(C)C(O)COc1c2occc2cc2ccc(=O)oc12 (stereo not given),i,i,14.6µM,i,13µM
O=S(=O)(NCc1ccc(F)cc1)c1ccc(N2CCCCS2(=O)=O)cc1,nt,nt,21µM,nt,23µM
CCc1ccccc1NC(=O)CN(c1ccc(OC)cc1OC)S(=O)(=O)c1ccccc1,i,i,?,i,20.6µM
Cc1ccc(C(=O)NC(=S)N2CCCC2)cc1,i,i,i,i,i
Cc1cnc(NC(=O)c2cc3c(C)nn(-c4ccccc4)c3s2)s1,11µM,i,?,?,?
COC(=O)N/N=C/c1cn(CC(C)COc2ccccc2)c2ccccc12 (stereo not given),i,i,23µM,i,?
CCNC(=O)N(C)c1c(CC)nc2ccc(C(=O)Nc3cccc(OCC(=O)N(C)C)c3)cn12,i,i,i,i,i
COc1ccc(NC(=O)C2(C)Cc3c(-c4cccc(C(N)=O)c4)ccnc3O2)cn1 (stereo not given),?,i,2.3µM,4.6µM,3.7µM
COc1cc(CC(=O)Nc2ccc3c(c2)CCC3)cc(OC)c1OC,i,i,11.6µM,i,9.2µM
O=C(COC(=O)C1CC1)Nc1ccc(S(=O)(=O)N2CCOCC2)cc1,i,i,i,i,i
Cc1ccc(-n2ncc(Br)c(Br)c2=O)cc1,4.6µM,-99,3.7µM,5.2µM,4.1µM
O=C(/C=C/c1ccc(OC2CSC2)cc1)c1ccc(Cl)cc1,i,i,?,i,?
O=C(CCSCc1ccccc1F)N1CCN(c2ccc(F)cc2)CC1,nt,nt,25.9µM,nt,?
CC(=O)c1ccc(NC(=O)Cn2ncc3c(C)n(Cc4ccc(F)cc4)c(C)c3c2=O)cc1,nt,nt,i,nt,i
CC(=O)NC(=S)Nc1ccc(NC(=O)c2cccs2)cc1,i,i,?,i,i
O=C(c1cc(C(F)(F)F)cc(C(F)(F)F)c1)N1CCC2(CC1)CCN(c1ccccn1)CC2,nt,nt,21µM,nt,21µM
SMILES,HT1080NT lethal,IL-1B inflam inh,TDP1 cell noCPT,HT1080 IDH1KD tx,DT40 TDP1 CPT
CCCCN1CCc2c1nc1ccc(Br)cc1c2N,?,-96.2,23.1µM,?,?
Cc1ccc(-c2noc(-c3nnn(CC(=O)Nc4cccc(C(F)(F)F)c4)c3N)n2)cc1,nt,nt,2.1µM,nt,2.1µM
COc1cc(OC)cc(C(=O)NN(CCC#N)C2=NS(=O)(=O)c3ccccc32)c1,i,i,i,i,i
O=S(=O)(Nc1ccc(C(O)(C(F)(F)F)C(F)(F)F)cc1)c1cccc2ccccc12,?,i,21µM,?,16µM
CCC(=O)N1CCN(c2ccccc2NC(=O)c2ccc([N+](=O)[O-])o2)CC1,?,-55,18µM,i,18µM
COc1ccc(NC(=O)c2c(C)oc3ccc(O)c(CN4CCC(C)CC4)c23)cc1Cl,nt,nt,?,nt,9.2µM
CC(=O)Nc1ccc(-c2ccnc3c2CC(C)(C(=O)NCc2ccc(N(C)C)cc2)O3)cc1 (stereo not given),?,?,?,i,?
O=[N+]([O-])c1ccc(Sc2ccc(F)cc2)nc1,i,?,i,i,i
CCCCCNC(=O)C1C(=O)Nc2ccccc2C(=O)N1c1ccc(OC)cc1 (stereo not given),i,i,?,i,?
CCC(=O)c1ccc(OCc2ccccc2)c(OC)c1,i,i,?,i,i
Cc1[nH]c(=O)[nH]c(=O)c1CSCC(=O)OCC(=O)Nc1ccccn1,?,i,i,i,i
N#Cc1cccc(NC(=O)C2CCN(c3nc(-c4ccc(Cl)cc4)no3)CC2)c1,nt,nt,16µM,nt,13µM
O=C(NCc1nc2ccccc2[nH]1)C1=C[C@@H](C2CCCCC2)C[C@@H](OCc2ccc(CO)cc2)O1,i,i,?,i,?
COc1ccc(C(CNC(=O)c2cc3ccccc3cc2OC)N2CCCC2)cc1 (stereo not given),i,i,?,i,?
CCOC(=O)C1=C(C)NC(C)=C(C(=O)OCC)C1c1ccc(OC)cc1,i,i,23.1µM,i,14.6µM
Cc1ccc(-c2ccc(=O)n(CC(=O)NCCC(C)C)n2)cc1,i,i,i,i,i
CCCCN(C(=O)c1ccc2c(c1)S(=O)(=O)N=C1CCCCCN12)c1c(N)n(CCCC)c(=O)[nH]c1=O,i,i,i,i,i
Oc1ccc(-c2nc3ccc4ccccc4c3c3c2CCC3)cc1O,?,-54.5,?,?,?
CCc1ccc(NC(=O)CCn2nc(-c3ccccc3OC)c3c(C)cc(C)nc32)cc1,nt,nt,21µM,nt,?
CCc1ccc(S(=O)(=O)c2nnn3c2nc(N2CCC(C)CC2)c2cc(Cl)ccc23)cc1,nt,nt,10.3µM,nt,18.4µM
CCOC(=O)c1c(N)sc2c(OCC)c(Br)ccc12,?,i,?,?,?
COCCn1c(SCC(=O)Nc2cccnc2Cl)nc2cc(Cl)ccc2c1=O,i,i,i,i,i

# Screens from PubChem.
